This is an account of results in article PMC4336329 (PLoS ONE, 2015).

Each structure is given as a SMILES string. The whole screen tested about 310,000 compounds, of which about 14,000 (4.5%) showed an effect of 50% or more. The effect is printed as a negative number. The sample holds strong results, similar compounds and a random draw of the others, so the mix is not that of the screen.
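Also: peak tail current of the secondary pulse compared with the same well before compound.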

The target in this assay is human ether-à-go-go-related gene (hERG) potassium channel (human, UniProt Q12809). The assay can be described thus: primary screen, population patch clamp on CHO cells stably expressing hERG; higher = less effect of the substance.
Sequence of human ether-à-go-go-related gene (hERG) potassium channel (Q12809 whole entry, looked up): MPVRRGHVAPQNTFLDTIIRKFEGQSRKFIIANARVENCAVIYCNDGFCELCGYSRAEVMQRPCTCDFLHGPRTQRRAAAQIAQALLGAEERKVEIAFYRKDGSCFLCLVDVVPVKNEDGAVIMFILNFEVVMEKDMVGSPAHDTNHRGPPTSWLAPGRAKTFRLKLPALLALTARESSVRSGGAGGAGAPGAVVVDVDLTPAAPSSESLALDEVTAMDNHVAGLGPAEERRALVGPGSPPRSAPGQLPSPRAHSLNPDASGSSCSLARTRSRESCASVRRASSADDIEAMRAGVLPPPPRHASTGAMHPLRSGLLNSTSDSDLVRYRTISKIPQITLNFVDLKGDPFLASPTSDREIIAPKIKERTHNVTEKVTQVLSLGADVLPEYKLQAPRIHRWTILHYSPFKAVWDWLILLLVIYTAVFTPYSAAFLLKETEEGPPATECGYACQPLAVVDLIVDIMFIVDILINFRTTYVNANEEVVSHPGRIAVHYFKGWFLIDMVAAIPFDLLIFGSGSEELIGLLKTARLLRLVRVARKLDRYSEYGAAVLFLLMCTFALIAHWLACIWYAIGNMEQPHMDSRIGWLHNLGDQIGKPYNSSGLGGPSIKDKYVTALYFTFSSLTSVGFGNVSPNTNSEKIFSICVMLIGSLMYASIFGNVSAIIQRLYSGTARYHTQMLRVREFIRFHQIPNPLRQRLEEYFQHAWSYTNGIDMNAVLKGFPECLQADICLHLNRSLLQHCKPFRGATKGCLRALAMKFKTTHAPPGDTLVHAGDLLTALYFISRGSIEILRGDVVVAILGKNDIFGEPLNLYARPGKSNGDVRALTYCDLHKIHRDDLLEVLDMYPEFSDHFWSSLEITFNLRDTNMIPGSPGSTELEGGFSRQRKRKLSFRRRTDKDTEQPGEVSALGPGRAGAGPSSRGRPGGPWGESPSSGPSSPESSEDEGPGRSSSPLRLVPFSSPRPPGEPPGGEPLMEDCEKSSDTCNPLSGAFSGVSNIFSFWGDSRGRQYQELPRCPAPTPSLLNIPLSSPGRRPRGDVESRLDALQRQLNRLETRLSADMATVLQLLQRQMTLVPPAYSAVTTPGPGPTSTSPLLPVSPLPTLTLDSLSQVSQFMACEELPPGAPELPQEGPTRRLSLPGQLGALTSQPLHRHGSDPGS
In the case of `Cn1c(=O)n(Cc2ccccc2F)c2ccccc21`, the “hERG current change (%, negative = inhibition) at 10uM” value is -16.3%.
In the case of `CCCCCCCCN=Cc1c(O)[nH]c(=O)[nH]c1=O` it was 4.9%; in that of `Cc1ccc(C(=O)NNC(=O)C2CCN(c3nc(C)cc(C)n3)CC2)cc1`, 4.83%.
Regarding `CCN1CCN(C(=O)c2c(-c3c(Cl)cccc3Cl)noc2C)CC1`, the “hERG current change (%, negative = inhibition) at 10uM” value is recorded as 20.9%.
`Cc1cccc(CC(=O)NCCS(=O)(=O)N2CCN(c3cccc(Cl)c3)CC2)c1`: the “hERG current change (%, negative = inhibition) at 10uM” value was -20.2%.
In the case of `O=c1[nH]c(=S)n(-c2ccc(Cl)cc2)c(O)c1/C=N/N1CCOCC1` it was -6.08%; in that of `CC(C)CC(C(=O)N1CCc2ccccc2C1)N1C(=O)c2ccccc2C1=O` (centres unmarked), -50.3%; in that of `CCN1CCN(c2cc(C)c3cc(NC(=O)c4cncc(Br)c4)ccc3n2)CC1`, -51.8%.
For the molecule `COc1ccc(N2C(=O)CCC(C(=O)Nc3ccccn3)C2c2ccc(OC)c(OC)c2)cc1` (centres unmarked), the “hERG current change (%, negative = inhibition) at 10uM” value stood at 8.15%.
The value for `Cc1ccc(S(=O)(=O)N(CC(=O)Nc2ccc(C(N)=O)cc2)C(=O)N2CCN(C)CC2)cc1` was -0.0686%.
The value for `COc1ccc(CN2CCCC(CO)(Cc3ccc(F)cc3F)C2)cc1` (centres unmarked) was 6.12%.
For the molecule `COC(=O)c1sccc1-c1ccc(C(N)=O)o1`, the “hERG current change (%, negative = inhibition) at 10uM” value came to 7.97%.
Regarding `c1ccc(-c2cc(-c3ccccc3)n3ncnc3n2)cc1`, the “hERG current change (%, negative = inhibition) at 10uM” value is listed as -49.5%.
Turning to `COc1ccccc1-n1c(=O)c2c3c(sc2n2c(SC)nnc12)CCC3`, the “hERG current change (%, negative = inhibition) at 10uM” value was -12.5%.
With `Cc1ccc(NC(=O)CSCC(=O)NCc2ccco2)cc1`, the “hERG current change (%, negative = inhibition) at 10uM” value came out at -0.0131%.
Take `CCN1CCN(C(=O)/C=C/c2ccc([N+](=O)[O-])cc2)CC1`: the “hERG current change (%, negative = inhibition) at 10uM” value is given as -64.2%.
With `Cc1cc(/C=C2/C(=N)N3C(=NC2=O)SN=C3S(C)(=O)=O)c(C)n1-c1ccc(F)cc1`, the “hERG current change (%, negative = inhibition) at 10uM” value is recorded as 47.6%.
In the case of `CC(C)c1ccc(/C=C/C(=O)N2CCc3ccccc3C2)cc1`, the “hERG current change (%, negative = inhibition) at 10uM” value amounted to 3.46%.
As to `COc1cc2c3c(c1OC)C1(C=CC(=NO)C=C1)CC3N(C(C)=O)CC2` (centres unmarked), the “hERG current change (%, negative = inhibition) at 10uM” value worked out at 13.8%.
In the case of `CC(C)NC(=O)C1CCN(C(=O)C(C(=O)c2ccccc2)n2cc(Cl)ccc2=O)CC1` (centres unmarked) it was 6.17%.
As for `COc1ccc(CNC(=O)C(=O)NCc2cccnc2)cc1`, the “hERG current change (%, negative = inhibition) at 10uM” value was -6.16%.
As to `CCCCCCc1cc2cc(C(=O)NC)c(=N)oc2cc1O`, the “hERG current change (%, negative = inhibition) at 10uM” value is -7.38%.
As for `CCC(=O)c1ccc(OCC(O)CNCc2ccc(F)cc2)cc1` (centres unmarked), the “hERG current change (%, negative = inhibition) at 10uM” value was -52.2%.
With `Cc1ccc(NC(=O)CSc2nnc(/N=C/N(C)C)s2)cc1`, the “hERG current change (%, negative = inhibition) at 10uM” value is on record as -7.65%.
The value for `CCN(CC)CC#CCC(O)(c1ccccc1)C1CCCC1.Cl` (centres unmarked) was -11.7%; that for `CCn1c(=S)sc2c(=O)n(CC(=O)Nc3cccc(Cl)c3)c(C)nc21` was 6.27%; that for `CCN1CCCC1CNC(=O)c1cc2cc(OC)c(OC)cc2[nH]1` (centres unmarked) was 16.6%.
In the case of `CCCCOc1ccc(C(=O)NCC(=O)N2CCN(C(=O)c3ccco3)CC2)cc1` it was -57.4%; in that of `COc1ccc(OCc2cc(C(=O)N3CCCCCC3)no2)c(Cl)c1`, -11.7%; in that of `Cc1ccc(S(=O)(=O)NCC2CCC(C(=O)NCc3ccc4c(c3)OCO4)CC2)cc1` (centres unmarked), -0.473%.
In the case of `CCc1nc(N2CCN(C(C)=O)CC2)c(C#N)c2c1COC(C)(C)C2` it was -0.704%.
For `CCOC(=O)c1ccc(CSC(=N)N)o1`, the “hERG current change (%, negative = inhibition) at 10uM” value is recorded as 17.2%.
Turning to `COc1ccc(NC(=O)CN2CCN(CC(=O)Nc3ccccc3F)CC2)c(OC)c1`, the “hERG current change (%, negative = inhibition) at 10uM” value is on record as -63.5%.
Take `Cc1onc(-c2ccccc2Cl)c1C(=O)Nc1ccc2c(c1)OCO2`: the “hERG current change (%, negative = inhibition) at 10uM” value is recorded as 10.3%.
For the molecule `CN(C)CCN(C(=O)CCS(=O)(=O)c1ccccc1)c1nc2c(F)cccc2s1`, the “hERG current change (%, negative = inhibition) at 10uM” value was found to be 13.6%.
On to `COc1cccc(CN2CCC(Oc3ccc(C(=O)N4CCCCC4)cc3)CC2)c1`, for which the “hERG current change (%, negative = inhibition) at 10uM” value is recorded as -25.3%.
On to `Cc1cc(C)c(S(=O)(=O)c2ccccc2)c(=O)[nH]1`, for which the “hERG current change (%, negative = inhibition) at 10uM” value is given as 20.6%.
For `O=C(Cc1nnc(NC(=O)c2ccccc2)s1)N/N=C\c1ccc(O)c(O)c1`, the “hERG current change (%, negative = inhibition) at 10uM” value came out at 23.4%.
Consider `COc1ccc(NC(=O)CN(C)CC(=O)NC2CCC(C)CC2)cc1` (centres unmarked), for which the “hERG current change (%, negative = inhibition) at 10uM” value is 0.408%.
On to `Cn1c(-c2ccc(F)cc2)cnc1NCc1ccc(F)cc1`, for which the “hERG current change (%, negative = inhibition) at 10uM” value was found to be -40.7%.
Consider `CN(C)CCCN1C(=O)c2cccc3c([N+](=O)[O-])ccc(c23)C1=O`, for which the “hERG current change (%, negative = inhibition) at 10uM” value is on record as -27.7%.
For `CC1CCN(C(=O)C(Cc2ccccc2)NS(=O)(=O)c2ccc3c(c2)oc(=O)n3C)CC1` (centres unmarked), the “hERG current change (%, negative = inhibition) at 10uM” value was -2.38%.
As for `COC(=O)CN1C(=O)Nc2ccc(Br)cc2C1c1ccccc1` (centres unmarked), the “hERG current change (%, negative = inhibition) at 10uM” value is listed as -14.6%.
The value for `COc1ccc([N+](=O)[O-])cc1NC(=O)COC(=O)Cc1cc(OC)c(OC)c(OC)c1` was -17.8%; that for `NC(=O)C1CCN(c2oc(/C=C/c3ccc(F)cc3)nc2S(=O)(=O)c2ccccc2)CC1` was 5.52%; that for `O=C(NN1CC(=O)N(c2cc(Cl)cc(Cl)c2)CC1=O)c1sccc1Cl` was -0.682%.
Consider `CCOc1ccccc1NC(=O)CN1CCC(C(=O)c2ccc(OC)cc2)CC1`, for which the “hERG current change (%, negative = inhibition) at 10uM” value is on record as -65.9%.
Regarding `O=C(CN1CCN(C(=O)c2ccccc2F)CC1)Nc1ccc(Br)cc1`, the “hERG current change (%, negative = inhibition) at 10uM” value was -64.6%.
In the case of `CNC(=O)c1cc(OCC(F)(F)F)ccc1OCC(F)(F)F`, the “hERG current change (%, negative = inhibition) at 10uM” value amounted to -4.26%.
Consider `O=C(NCCC(=O)N1CCCCC1)c1ccccc1Cl`, for which the “hERG current change (%, negative = inhibition) at 10uM” value is given as -14.2%.
For `CCOc1cc(C(=S)N2CCOCC2)ccc1OS(=O)(=O)c1ccc(Br)cc1`, the “hERG current change (%, negative = inhibition) at 10uM” value was -1.54%.
With `CSc1ccccc1C(=O)NCCS(=O)(=O)N1CCN(c2ccc(F)cc2)CC1`, the “hERG current change (%, negative = inhibition) at 10uM” value is recorded as -67.6%.
The value for `Cc1ccnc2nc(C(=O)OCCOc3ccc(Cl)cc3)nn12` was -56.2%.
In the case of `CCC1Nc2ncnc(N3CCN(c4ccccc4)CC3)c2N(Cc2ccc(Cl)cc2)C1=O.O=C(O)C(F)(F)F` (centres unmarked), the “hERG current change (%, negative = inhibition) at 10uM” value is reported as -17.4%.
For the molecule `C=CCN(CC=C)S(=O)(=O)c1ccc(NC(=S)NC(=O)/C=C/c2cccc3ccccc23)cc1`, the “hERG current change (%, negative = inhibition) at 10uM” value is 1.52%.
On to `CN=C1C=C/C(=N/N=c2\ccn(O)cc2C)C=C1C`, for which the “hERG current change (%, negative = inhibition) at 10uM” value is -32.6%.
The value for `CC1CCN(C(=O)CSc2nc(=O)n3ccccc3n2)CC1` was 8.67%; that for `S=C(NCc1ccc(Cl)cc1)N1CCN(c2ccccn2)CC1` was -23.9%; that for `Cc1cc(C)cc(N(C(=O)CNC(=O)c2ccco2)C(C(=O)NC2CCCCC2)c2ccncc2)c1` (centres unmarked) was -10%.
Turning to `O=c1[nH]nc(Cc2ccc3ccccc3n2)c2ccccc12`, the “hERG current change (%, negative = inhibition) at 10uM” value came out at 1.36%.
In the case of `COc1ccc(-n2c(N)c(C(=O)NCc3ccco3)c3nc4ccccc4nc32)c(OC)c1` it was 0.913%; in that of `CC(C)Oc1c(Cl)cc(CNC(C)(C)CO)cc1Cl`, 0.775%.
With `COc1ccc(CN2CCN(c3ccccn3)CC2)c(OC)c1`, the “hERG current change (%, negative = inhibition) at 10uM” value is -75.9%.
`Cc1cc(C)cc(NC(=S)N(CCCN2CCN(C)CC2)Cc2cccs2)c1`: the “hERG current change (%, negative = inhibition) at 10uM” value is given as -63.3%.
Regarding `Cc1cccc(C(=O)Oc2csc(=S)n2C(=O)c2cccc(C)c2)c1`, the “hERG current change (%, negative = inhibition) at 10uM” value is 6.76%.
As for `COCCN(C(=O)C1CC(=O)N(Cc2ccccc2)C1)c1nc(-c2ccc([N+](=O)[O-])cc2)cs1` (centres unmarked), the “hERG current change (%, negative = inhibition) at 10uM” value amounted to -29.7%.
With `C=CCNc1cnn(-c2ccc(C)cc2)c(=O)c1Cl`, the “hERG current change (%, negative = inhibition) at 10uM” value turned out to be -12.7%.
As to `O=C(NC1CCCc2ccccc21)c1ccc([N+](=O)[O-])cc1` (centres unmarked), the “hERG current change (%, negative = inhibition) at 10uM” value was -53.4%.
In the case of `COc1ccc(Nc2nc(N3CCN(C)CC3)nc3ccccc23)c(OC)c1` it was -75.4%.
For the molecule `CCCc1c(C(=O)N/N=C/c2ccccc2C(F)(F)F)nnn1-c1nonc1N`, the “hERG current change (%, negative = inhibition) at 10uM” value turned out to be 11.8%.
As to `CCN1CC(CN(C)Cc2cn(-c3cccc(C)c3)nc2-c2cccc(F)c2)CC1=O` (centres unmarked), the “hERG current change (%, negative = inhibition) at 10uM” value is listed as -31.7%.
`CN1CCN(c2ccc(C(=O)NC3CCCCC3)cc2[N+](=O)[O-])CC1`: the “hERG current change (%, negative = inhibition) at 10uM” value amounted to -9.83%.
As to `CC(C)n1cnnc1SCC(=O)NCC(=O)Nc1ccc(F)cc1`, the “hERG current change (%, negative = inhibition) at 10uM” value is 11.2%.
As for `CC(C)Sc1nc(N)c2c3c(sc2n1)CN(C)CC3`, the “hERG current change (%, negative = inhibition) at 10uM” value stood at -34%.
For `Cl.O=C(CN1CCOCC1)Nc1ccc(OC(F)(F)F)cc1`, the “hERG current change (%, negative = inhibition) at 10uM” value is listed as -8.1%.
For `COc1ccc([C@H]2CC(=O)C=C(c3cccc(OC)c3)C2)cc1`, the “hERG current change (%, negative = inhibition) at 10uM” value is -82.1%.
For `O=C(Nc1nnc(C2=COCCO2)o1)c1cccc(F)c1`, the “hERG current change (%, negative = inhibition) at 10uM” value came out at 16.7%.
In the case of `C[C@@H](CN1C2=NC[C@H](Cc3ccc(O)cc3)N2C[C@H]1Cc1ccc(O)cc1)NC(=O)CCC1CCCCC1`, the “hERG current change (%, negative = inhibition) at 10uM” value was -10.3%.
Consider `C/C(=C\c1ccccc1)CN1CCN(C)CC1`, for which the “hERG current change (%, negative = inhibition) at 10uM” value is reported as 16.2%.
For `CC(CCc1ccccc1)NCc1cccc2ccccc12.O=C(O)C(=O)O` (centres unmarked), the “hERG current change (%, negative = inhibition) at 10uM” value is given as -60.9%.
In the case of `CN(C)CCN(CC1CCCN(Cc2ccccc2F)C1)C(=O)Cc1c(F)cccc1F` (centres unmarked) it was -9.05%; in that of `CC(=O)n1cc(N(C(=O)CCl)c2ccc(C)cc2)c2ccccc21`, -5.35%; in that of `Cn1c(=O)[nH]c(=O)c2c1nc(SCCN1CCOCC1)n2CCCc1ccccc1`, -46.9%.
The value for `CCC(c1nnnn1Cc1cccs1)N1CCN(c2nc3ccccc3s2)CC1` (centres unmarked) was -56.1%.
As to `CC(CN1CCN(Cc2ccccc2)CC1)c1ccccc1.O=C(O)C(=O)O` (centres unmarked), the “hERG current change (%, negative = inhibition) at 10uM” value came to -14%.
In the case of `CN(Cc1ccc(F)cc1)C(=O)c1cc(COc2ccc(F)cc2F)on1` it was 1.65%; in that of `COc1ccc(CN(CC(=O)NCc2ccccc2)C(=O)CCC(=O)Nc2cc(C)ccn2)cc1`, -17.2%; in that of `CN(C)CCP(=O)(c1ccccc1)c1ccccc1`, 13.4%.
The value for `COc1cc(/C=C/c2cccc[n+]2C)ccc1OCC(=O)Nc1ccccc1.[I-]` was 8.86%.
